Test results reported in ChEMBL document CHEMBL4513216, “Probing the Open Global Health Chemical Diversity Library for Multistage-Active Starting Points for Next-Generation Antimalarials” (ACS Infect Dis, 2020).
Out of some 69,000 compounds screened, about 8,600 (12%) showed an effect of 50% or more. For the sample, strong results were picked, then their nearest neighbours and some compounds at random.

tested on: Plasmodium berghei; assay: Screen against P. berghei liver stage (PbLuc), transformed with Luciferase, at 10uM; format: functional, HepG2; conditions: tested at 10 uM

| Compound | INHIBITION [%] |
| --- | --- |
| COCC(=O)N1CC(C(=O)NCC2CC2)C2(CCOCC2)C1 (stereo unspecified) | 15.8 |
| O=C(NC1CCCN(c2ccccc2Cl)C1)c1ccc(=O)[nH]n1 (stereo unspecified) | 28.7 |
| O=C(NC1=NCCCN1c1ccc(Cl)cc1)c1cccc(Cl)c1 | 15.1 |
| CCN1CCC(CC(=O)N2CCn3cccc3C2c2cccnc2)CC1 (stereo unspecified) | 18.9 |
| O=C(COc1coc(CN2CCCCC2)cc1=O)NCc1ccccc1 | 9.48 |
| O=S(=O)(Nc1c(F)cccc1N1CCCC1)c1cncc(F)c1 | 27.6 |
| CC(CN1CCOCC1)NC(=O)NCc1ccc(Cl)s1 (stereo unspecified) | -34.7 |
| COc1ccccc1OCCNS(=O)(=O)N1CCOCC1 | 58.4 |
| O=S1(=O)NCC2(CCN(Cc3ccncc3)CC2)Oc2ncccc21 | 44.1 |
| CC(=O)N1C[C@H]2CC[C@@H](C1)N(S(=O)(=O)c1ccc(F)cc1Cl)C2 | -10.2 |
| COc1ccc(OCCc2cc(C3CCN(CC(C)C)C3)n[nH]2)cc1 (stereo unspecified) | 15.15 |
| CO[C@@H]1CCN(C(=O)Cc2ccsc2)[C@H]1Cc1cccnc1 | -41 |
| Cn1ccnc1CN1CCC2(CC1)CN(c1ccccn1)CCO2 | 91.9 |
| CC1(C(=O)N2CCSCC2)CNCCO1 (stereo unspecified) | 34.825 |
| O=C(Nc1ccccc1)N1CCn2c(nnc2C2CCNCC2)C1 | 11.8 |
| CC(C)n1nnc(CC(=O)NCC2(c3cccc(F)c3)CCCC2)n1 | 26.7 |
| Cc1cc(C2CCCN2Cc2cc(=O)n(C)c(=O)n2C)no1 (stereo unspecified) | -10.3 |
| Cc1ccc(CN2CCn3cc(CN(C)Cc4ccco4)nc3C2)o1 | -3.16 |
| COC(=O)N1CCN(Cc2ccccc2Cl)CC1 | 33.7 |
| Cc1ccc(CN2CC[C@@H](N3CCOCC3)[C@@H]2Cc2cccnc2)o1 | 12.1 |
| CSC(C)(C)CNC(=O)NCc1cccc(-n2cncn2)c1 | -17.9 |
| CCN(CC)CCn1c(NC(=O)c2scnc2C)nc2ccccc21 | 59 |

| Compound | INHIBITION [%] |
| --- | --- |
| CCCS(=O)(=O)N1C[C@@H](Oc2ncccc2F)[C@H]2OCCC[C@H]21 | 30.3 |
| COCC(=O)N1CCC(c2nc3ccc(N4CCOCC4)cn3n2)CC1 | 45.2 |
| Cc1cc(NCc2cn(C)nc2-c2cccnc2)n(C)n1 | -17.1 |
| CNC(=O)C1CCC(NC(=O)c2cc(C3CC3)n(C(C)(C)C)n2)CC1 (stereo unspecified) | 15.4 |
| CCNC(=O)[C@@H]1C[C@H](NC(=O)c2ccc(C)s2)CN1Cc1ccc(C)o1 | 68.9 |
| c1ccc2c(Cc3nnc([C@H]4CCNC4)o3)c[nH]c2c1 | 65.6 |
| Cc1cn2c(n1)CCC(NC(=O)c1[nH]nc(C)c1Br)C2 (stereo unspecified) | 64.7 |
| CCn1cc(CN2CCC3(CC2)c2ccccc2CC3O)cn1 (stereo unspecified) | 2.7 |
| COc1ccc(CN2CC(n3cccn3)C2)cc1F | 4.34 |
| CN1CCCC(c2ccc(N3CCOCC3)cn2)C1 (stereo unspecified) | -2.48 |
| COC(=O)CCn1ccc(=O)c2cc(F)ccc21 | 6.34 |
| CC(C)c1cc(C(=O)NCCCN(C)C)nc(N2CCCC2)n1 | 52.4 |
| CCn1cnnc1CCNCc1c[nH]nc1-c1ccc(F)cc1 | -5.94 |
| CCN(Cc1cccc(F)c1)Cc1nc2c(cnn2C)c(=O)[nH]1 | 3.73 |
| Cc1nnc(N2CC[C@H](OCC3CC3)[C@@H](Cc3ccccc3)C2)s1 | 41.4 |
| Cc1ccccc1CNC(=O)c1ccccc1-n1cnc(CN)c1 | 33.7 |
| CCOc1cc(CNC(=O)NCc2nc(C)c(C)s2)ccn1 | 30.1 |
| Cc1ncc2c(n1)CN(c1ncnc3[nH]ccc13)CC2 | 17.8 |
| COc1cc(N2CCC3(CC2)OCC(=O)NC3C)ncn1 (stereo unspecified) | 10.6 |
| CN(C)S(=O)(=O)c1ccc2c(c1)N(Cc1nccn1C)CC2 | 37.1 |
| CN1N=C(C(=O)NCCc2ccc(OC3CCCC3)cc2)CCC1=O | 45.4 |
| CC1CN(CC(=O)Nc2ccncc2)CCN1c1nccs1 (stereo unspecified) | 21.6 |

| Compound | INHIBITION [%] |
| --- | --- |
| Cc1ncsc1C(=O)N(Cc1cccs1)C1CC1 | 6.25 |
| O=C(NC1CC1)c1cc(NC(=O)N2CCCC(O)C2)ccc1Cl (stereo unspecified) | 28.5 |
| O=C(c1ccccn1)N1CCC2(CCCN(c3nncs3)C2)C1 (stereo unspecified) | 28.5 |
| N#Cc1cn(C2CC2)c(=O)n(CC(O)c2ccccc2C(F)(F)F)c1=O (stereo unspecified) | 29.4 |
| Cc1c(CN2C[C@H](O)[C@@H](N3CCOCC3)C2)[nH]c2ccc(F)cc12 | 63.1 |
| O=S(=O)(CCCN1CCCC1Cn1cccn1)c1ccccc1 (stereo unspecified) | 24 |
| CN(Cc1ccc(-n2cccn2)cc1)c1nc(N)nc2c1CCNCC2 | 45 |
| NC(=O)COc1ccc(CN2CCC3(CC2)[C@H](O)C[C@@H]3O)cc1Cl | 28.7 |
| CCN(Cc1ccccc1)C(=O)CN1CCOC(Cn2cncn2)C1 (stereo unspecified) | -122 |
| CC(Nc1nc2c(cnn2C)c(=O)[nH]1)c1ccc2c(c1)CCCC2 (stereo unspecified) | 51 |
| CCOc1ncnc2c1CCN(Cc1cccs1)CC2 | 36.2 |
| CC(NC(=O)Cc1cccs1)(C(N)=O)c1cccc(Cl)c1 (stereo unspecified) | 60 |
| Cn1cccc1C(=O)N1C[C@@H]2C[C@@H](c3nc(C4CC4)cs3)O[C@@H]2C1 | -5.08 |
| COc1cc(Cl)cc(CN2CCCC(N3CCOCC3)C2)c1OC (stereo unspecified) | 15.7 |
| CC1CC(=O)c2cc(C(=O)N3CCOCC3)c(=O)[nH]c2C1 (stereo unspecified) | 13.9 |
| O=S1(=O)NC(=CSCc2ccccc2)Nc2ccccc21 | 38 |
| O=C(NCC(c1ccc(F)cc1)N1CCOCC1)Nc1cn[nH]c1 (stereo unspecified) | -57.4 |
| CCOCCSc1nnc(Cc2ccccc2F)o1 | -19 |
| Cc1ccc(C(=O)N2CCC3(CC2)CCN(Cc2ccccn2)C3=O)o1 | 52.2 |
| C1CCC(NCC2(N3CCOCC3)CCSC2)C1 (stereo unspecified) | 30.8 |
| Cc1ncsc1CN1CC[C@H]2OCC[C@@]2(C(=O)NC2CC2)C1 | -45.5 |
| CCn1nc(C)c2nc(C)nc(NCCc3ccc(C)cc3)c21 | 62.7 |

| Compound | INHIBITION [%] |
| --- | --- |
| CCCNC(=O)CN1CCN(c2nc(CC)ns2)CC1 | -23.2 |
| COc1ccsc1C(=O)N1CCCC(n2nc(C)cc2C)C1 (stereo unspecified) | -5.25 |
| Cc1nnc(NC(=O)N2CCCCC2CCO)s1 (stereo unspecified) | 44.3 |
| CC(C)Cn1cnc(S(=O)(=O)NCCc2nnc3ccccn23)c1 | 12 |
| O=C(c1ccco1)N1C[C@@H]2[C@@H](C1)OCC(=O)N2Cc1cccnc1 | 35.8 |
| Cc1cnc(C(=O)N2CCCCC2c2nc(C)cs2)cn1 (stereo unspecified) | -16 |
| O=C([C@@H]1CCS(=O)(=O)[C@@H]2CN(c3ncccn3)C[C@@H]21)N1CCOCC1 | 23.1 |
| Brc1ccc(CNCc2nnc3n2CCCCC3)s1 | 21.8 |
| O=C1NCCN1C1CCCN(Cc2coc(-c3cccs3)n2)C1 (stereo unspecified) | 33.3 |
| CC(C)c1nnc2n1CCN(C(=O)c1cnc(C3CC3)s1)C2 | 43.1 |
| O=S(=O)(c1cccnc1)N1CCN(Cc2nc(-c3ccco3)cs2)CC1 | 33.4 |
| Cc1nn(-c2ncnc3[nH]cnc23)c2c1C(C(C)C)CC(=O)N2 (stereo unspecified) | -21.2 |
| CN1CCN(CCNC(=O)c2sccc2C2CC2)CC1 | 31.6 |
| Cc1cc(C)cc(OCC(=O)N2CCCC2)c1 | -55.3 |
| Cc1nc(C)c(C(C)NCc2cnc(N3CCOCC3)nc2)s1 (stereo unspecified) | 43.5 |
| CCCN1CCC(CC(=O)NCc2cc(O)ncn2)CC1 | 28.7 |
| CC(C)(C)C(=O)N1C[C@@H](F)[C@@H](OCc2nc3ccccc3o2)C1 | 70.7 |
| COc1ncc(CN2CC[C@@](C)(O)[C@H](Oc3cccc(F)c3)C2)cn1 | 37.9 |
| Cc1cnn(C2CN(CC(=O)N(C)Cc3cccs3)C2)c1 | 52.2 |
| CCS(=O)(=O)N1CCC2(CC1)CN(CC1CCOC1)c1ccccc12 (stereo unspecified) | 73.8 |
| O=C(c1ccsc1)N1C[C@H]2CN(Cc3cccnc3)C(=O)[C@H]2C1 | 4.61 |
| CN1CCCC1c1cncc(C(=O)NCCN2CCCC2)n1 (stereo unspecified) | -40.1 |

| Compound | INHIBITION [%] |
| --- | --- |
| COc1ccc(OC)c([C@@H]2N[C@H](c3nccs3)Cc3ccsc32)c1 | 43.4 |
| COC(=O)[C@H](CSC)Nc1nc(C2CCCC2)nc2c1cnn2C | 52.6 |
| COc1ccc(-c2ccncc2)cc1CNC1CCCC1 | 51.7 |
| COCC(=O)N1CCC(c2ccc(OC)cc2)C1 (stereo unspecified) | 23.6 |
| CCOCCN1CCN(CC(=O)N2CCCC2)CC1C (stereo unspecified) | 66.5 |
| Cc1occc1CNC(=O)C1(C)CCCN(C(=O)c2ccccc2)C1 (stereo unspecified) | 58.3 |
| Cc1ccccc1C(O)c1ccncc1 (stereo unspecified) | 1.95 |
| O=C(C1CC(F)(F)C1)N1CC[C@H]2OCC[C@@]2(COCC2CC2)C1 | 39.3 |
| CCC(C)N(Cc1cnc(NC(C)C)nc1)Cc1ccsc1 (stereo unspecified) | 30.4 |
| Cc1cnn(C2CCCN(C(=O)CCCn3ccnc3C)C2)c1 (stereo unspecified) | 9.54 |
| COCCN(CCN(C)C)C(=O)NC1CC1 | 7.25 |
| CN(C(=O)CN1CCC(NC(=O)c2cccs2)CC1)c1ccccc1 | 16.9 |
| CN(Cc1ccc(F)cc1F)Cc1cc2c(cc1Br)OCCO2 | 52.6 |
| O=C(c1ccccc1-c1ccccc1)N1C[C@@H]2CNC[C@]2(C(=O)O)C1 | 49.7 |
| Cc1ccc(CNCC2Cn3nncc3CO2)s1 (stereo unspecified) | 54.8 |
| CCC(C)N1CCc2nc(N3CCCC3)nc(NC(C)C)c2C1 (stereo unspecified) | 2.59 |
| Cc1cnn(CC2CCCCN2CC(=O)Nc2nc(C)cs2)c1 (stereo unspecified) | 33.8 |
| COC[C@@]12CCO[C@@H]1CCN(C(=O)C1CCOCC1)C2 | 13.1 |
